This note sets out measurements from ChEMBL document CHEMBL3988442, “University of Dundee, Small-Polar-MMV Screening Library” (2021).

For some of these results: Entries with a potency or affinity are not part of this list.

Common to all, as to set-up: scale not given: direction of the effect not stated beside the values
The target in experiment [1] is Protein translocase subunit SecA (Escherichia coli (strain K12)) (UniProt P10408). Put plainly: Assay to Identify E. coli SecA ATPase Inhibitors. Particulars: 30 µM. It counts as functional.
Experiment [2] has as its target T1, Ubiquitin-activating enzyme e1, putative (Leishmania donovani (strain BPK282A1)) (UniProt E9BSI1).
T1 sequence (whole entry): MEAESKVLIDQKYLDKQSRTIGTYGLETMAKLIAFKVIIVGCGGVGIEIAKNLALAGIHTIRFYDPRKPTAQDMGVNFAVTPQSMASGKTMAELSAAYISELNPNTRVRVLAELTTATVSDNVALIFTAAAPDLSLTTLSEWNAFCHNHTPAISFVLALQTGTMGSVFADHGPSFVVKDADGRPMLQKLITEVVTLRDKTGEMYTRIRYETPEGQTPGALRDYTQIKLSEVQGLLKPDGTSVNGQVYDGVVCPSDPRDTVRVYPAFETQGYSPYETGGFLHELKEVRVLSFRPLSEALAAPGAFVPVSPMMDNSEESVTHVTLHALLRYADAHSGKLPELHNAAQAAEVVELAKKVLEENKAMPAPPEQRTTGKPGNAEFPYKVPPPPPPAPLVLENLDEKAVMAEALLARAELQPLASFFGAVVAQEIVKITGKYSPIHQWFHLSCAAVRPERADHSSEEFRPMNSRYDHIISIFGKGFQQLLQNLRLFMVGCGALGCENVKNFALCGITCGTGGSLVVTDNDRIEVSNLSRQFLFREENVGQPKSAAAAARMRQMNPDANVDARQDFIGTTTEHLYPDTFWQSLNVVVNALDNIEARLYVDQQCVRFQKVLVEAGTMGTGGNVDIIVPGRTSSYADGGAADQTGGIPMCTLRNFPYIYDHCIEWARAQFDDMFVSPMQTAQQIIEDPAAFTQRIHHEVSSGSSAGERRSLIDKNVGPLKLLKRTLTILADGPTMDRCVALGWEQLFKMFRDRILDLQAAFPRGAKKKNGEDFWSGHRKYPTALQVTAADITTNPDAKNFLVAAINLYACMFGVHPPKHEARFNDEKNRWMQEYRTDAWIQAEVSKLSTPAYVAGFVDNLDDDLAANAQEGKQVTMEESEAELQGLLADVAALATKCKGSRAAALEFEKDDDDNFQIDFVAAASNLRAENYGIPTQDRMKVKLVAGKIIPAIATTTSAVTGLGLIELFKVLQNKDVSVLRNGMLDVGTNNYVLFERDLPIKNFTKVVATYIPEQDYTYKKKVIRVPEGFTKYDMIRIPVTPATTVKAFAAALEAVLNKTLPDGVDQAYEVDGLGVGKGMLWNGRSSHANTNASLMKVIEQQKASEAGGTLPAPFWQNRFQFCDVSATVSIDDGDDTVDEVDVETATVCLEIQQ
Put plainly: Leishmania donovani Ubiquitin Activating Enzyme (LdE1). It counts as functional. Particulars: 30 µM.

Experiment [3] deals with AMP-activated protein kinase, AMPK (Homo sapiens) (UniProt P54646+O43741+P54619+Q9UGJ0+Q9Y478+Q13131+Q9UGI9). Put plainly: AMP-dependent Kinase enzyme assay. An in vitro enzyme assay that detects ADP turnover that is directly proportional to AMPK activity. This uses naive AMPK that is activated during the assay with MK-8722. The experiment is classed as functional. Particulars: 30 µM.

For experiment [4], the target named is Sialic acid-binding Ig-like lectin 9 (Homo sapiens) (UniProt Q9Y336). Put plainly: Hs-Siglec9 ALPHAscreen SOP 20170721. Particulars: 10 µM.
For another experiment, the system named is Trypanosoma cruzi. Put plainly: Trypanosoma cruzi phosphomannomutase and mannose-1-phosphate guanylyltransferase assay. The experiment is classed as functional. Particulars: 10 µM.
The target in experiment [5] is T2, Arginase-2, mitochondrial (Homo sapiens) (UniProt P78540).
T2 sequence (whole entry): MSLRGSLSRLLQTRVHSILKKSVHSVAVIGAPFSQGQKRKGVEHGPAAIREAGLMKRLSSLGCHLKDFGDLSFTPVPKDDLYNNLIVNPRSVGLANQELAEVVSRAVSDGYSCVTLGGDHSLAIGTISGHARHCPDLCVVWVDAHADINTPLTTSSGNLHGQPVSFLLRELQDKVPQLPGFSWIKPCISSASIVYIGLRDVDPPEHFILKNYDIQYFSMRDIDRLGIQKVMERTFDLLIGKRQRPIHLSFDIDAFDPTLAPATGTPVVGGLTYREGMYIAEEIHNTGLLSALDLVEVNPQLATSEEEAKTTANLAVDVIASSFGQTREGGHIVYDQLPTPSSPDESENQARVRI
Put plainly: in vitro enzyme assay to detect the production of urea directly proportional to the activity of Arginase II. Also: in the data most compounds retested in dose-response had high values. It counts as functional. To be noted: 33.3 µM.

Experiment [6] addresses T3, Proteasome subunit beta (Trypanosoma cruzi) (UniProt O96673).
T3 sequence (whole entry): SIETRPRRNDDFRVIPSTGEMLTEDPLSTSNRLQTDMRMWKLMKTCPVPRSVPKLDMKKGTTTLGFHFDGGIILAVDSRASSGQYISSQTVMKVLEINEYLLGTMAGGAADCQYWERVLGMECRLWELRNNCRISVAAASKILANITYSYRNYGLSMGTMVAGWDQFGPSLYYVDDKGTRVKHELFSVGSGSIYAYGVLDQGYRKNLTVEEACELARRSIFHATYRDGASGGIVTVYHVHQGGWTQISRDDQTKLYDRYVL
Put plainly: Trypanosoma cruzi proteasome chymotrypsin-like activity (TcProtChymo) assay. Also: in the data most compounds retested in dose-response had high values. To be noted: 9.37 µM. The experiment is classed as functional.

The species entered for another experiment is Homo sapiens. Put plainly: To identify inhibition of the IFN signalling (Jak-Stat) pathway via expression of an eGFP reporter gene under the control of an IFN-stimulated response element (ISRE) containing MxA promoter. It counts as functional. Particulars: 30 µM.
Experiment [7] has as its target T4, Tyrosyl-tRNA synthetase, putative (Trypanosoma cruzi (strain CL Brener)) (UniProt Q4DSP6).
T4 sequence (whole entry): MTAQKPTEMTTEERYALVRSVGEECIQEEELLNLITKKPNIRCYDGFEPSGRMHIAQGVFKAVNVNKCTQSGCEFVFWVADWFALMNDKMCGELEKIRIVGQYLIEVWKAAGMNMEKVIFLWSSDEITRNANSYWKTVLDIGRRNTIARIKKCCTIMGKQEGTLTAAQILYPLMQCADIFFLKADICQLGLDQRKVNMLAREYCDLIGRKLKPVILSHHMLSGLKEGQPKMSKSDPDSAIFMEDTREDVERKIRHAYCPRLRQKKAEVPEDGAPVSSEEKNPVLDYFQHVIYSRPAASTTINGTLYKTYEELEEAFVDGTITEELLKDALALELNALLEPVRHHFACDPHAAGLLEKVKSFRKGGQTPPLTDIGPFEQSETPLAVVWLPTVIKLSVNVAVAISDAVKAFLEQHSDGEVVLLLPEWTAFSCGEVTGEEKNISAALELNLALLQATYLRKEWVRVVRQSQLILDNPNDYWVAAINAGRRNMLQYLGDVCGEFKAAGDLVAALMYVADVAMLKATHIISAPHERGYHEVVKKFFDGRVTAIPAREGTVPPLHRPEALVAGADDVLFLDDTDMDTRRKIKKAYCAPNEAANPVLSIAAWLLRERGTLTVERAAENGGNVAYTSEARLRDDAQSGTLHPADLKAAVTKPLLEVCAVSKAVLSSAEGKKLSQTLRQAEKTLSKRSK
Put plainly: Trypanosoma cruzi tyrosyl tRNA synthetase (TcYRS) _High Tyrosine SOP. Also: in the data most compounds retested in dose-response had high values. To be noted: 30 µM. It counts as functional.

Experiment [8] deals with T4, Tyrosyl-tRNA synthetase, putative (Trypanosoma cruzi (strain CL Brener)). Put plainly: Trypanosoma cruzi tyrosyl tRNA synthetase (TcYRS) SOP. The experiment is classed as functional. To be noted: 30 µM.
For experiment [9], the target named is Chromo domain-containing protein 1 (Saccharomyces cerevisiae (strain ATCC 204508 / S288c) (Baker's yeast)) (UniProt P32657). Put plainly: ScCHD-1 Enzyme Inhibition Assay. Also: in the data most compounds retested in dose-response had high values. The experiment is classed as functional. Particulars: 30 µM.
Chain of Chromo domain-containing protein 1 (Saccharomyces cerevisiae (strain ATCC 204508 / S288c) (Baker's yeast)) (P32657 whole entry, the tested form may be a part): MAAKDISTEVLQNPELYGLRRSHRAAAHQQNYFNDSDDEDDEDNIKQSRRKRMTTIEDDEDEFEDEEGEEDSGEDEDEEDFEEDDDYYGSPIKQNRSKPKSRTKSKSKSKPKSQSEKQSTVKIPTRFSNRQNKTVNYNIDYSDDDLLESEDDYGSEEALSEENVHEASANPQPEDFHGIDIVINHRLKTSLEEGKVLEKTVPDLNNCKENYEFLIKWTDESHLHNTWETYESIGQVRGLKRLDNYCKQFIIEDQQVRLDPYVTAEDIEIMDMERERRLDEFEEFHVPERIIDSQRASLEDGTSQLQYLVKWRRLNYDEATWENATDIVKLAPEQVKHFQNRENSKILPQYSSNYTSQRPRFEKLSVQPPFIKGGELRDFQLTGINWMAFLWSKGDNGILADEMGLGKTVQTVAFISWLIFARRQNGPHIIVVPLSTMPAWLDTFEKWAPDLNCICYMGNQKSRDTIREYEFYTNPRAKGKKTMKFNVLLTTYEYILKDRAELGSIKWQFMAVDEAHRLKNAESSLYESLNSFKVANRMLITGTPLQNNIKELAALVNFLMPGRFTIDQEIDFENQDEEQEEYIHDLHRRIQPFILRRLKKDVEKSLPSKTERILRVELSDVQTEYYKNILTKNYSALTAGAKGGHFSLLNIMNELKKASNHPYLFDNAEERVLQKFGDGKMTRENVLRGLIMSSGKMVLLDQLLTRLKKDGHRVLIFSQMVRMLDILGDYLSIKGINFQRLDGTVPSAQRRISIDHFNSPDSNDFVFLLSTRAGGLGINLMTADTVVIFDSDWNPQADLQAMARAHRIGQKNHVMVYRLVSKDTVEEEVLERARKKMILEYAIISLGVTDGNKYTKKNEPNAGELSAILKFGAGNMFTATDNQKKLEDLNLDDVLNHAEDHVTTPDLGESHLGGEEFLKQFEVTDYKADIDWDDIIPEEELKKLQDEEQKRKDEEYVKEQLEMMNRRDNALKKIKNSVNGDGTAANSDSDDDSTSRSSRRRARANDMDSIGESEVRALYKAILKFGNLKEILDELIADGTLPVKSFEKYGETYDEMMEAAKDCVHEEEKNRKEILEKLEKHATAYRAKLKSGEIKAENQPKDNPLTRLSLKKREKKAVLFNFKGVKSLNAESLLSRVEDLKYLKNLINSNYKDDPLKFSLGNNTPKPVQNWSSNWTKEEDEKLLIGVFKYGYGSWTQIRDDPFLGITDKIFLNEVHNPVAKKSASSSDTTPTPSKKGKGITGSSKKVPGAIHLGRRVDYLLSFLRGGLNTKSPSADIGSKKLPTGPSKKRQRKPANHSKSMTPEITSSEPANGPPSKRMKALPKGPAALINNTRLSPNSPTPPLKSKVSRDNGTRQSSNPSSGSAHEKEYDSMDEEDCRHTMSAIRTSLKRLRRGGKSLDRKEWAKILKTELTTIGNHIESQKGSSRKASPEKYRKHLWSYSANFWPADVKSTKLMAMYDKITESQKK

Chain of Protein translocase subunit SecA (Escherichia coli (strain K12)) (P10408 whole entry): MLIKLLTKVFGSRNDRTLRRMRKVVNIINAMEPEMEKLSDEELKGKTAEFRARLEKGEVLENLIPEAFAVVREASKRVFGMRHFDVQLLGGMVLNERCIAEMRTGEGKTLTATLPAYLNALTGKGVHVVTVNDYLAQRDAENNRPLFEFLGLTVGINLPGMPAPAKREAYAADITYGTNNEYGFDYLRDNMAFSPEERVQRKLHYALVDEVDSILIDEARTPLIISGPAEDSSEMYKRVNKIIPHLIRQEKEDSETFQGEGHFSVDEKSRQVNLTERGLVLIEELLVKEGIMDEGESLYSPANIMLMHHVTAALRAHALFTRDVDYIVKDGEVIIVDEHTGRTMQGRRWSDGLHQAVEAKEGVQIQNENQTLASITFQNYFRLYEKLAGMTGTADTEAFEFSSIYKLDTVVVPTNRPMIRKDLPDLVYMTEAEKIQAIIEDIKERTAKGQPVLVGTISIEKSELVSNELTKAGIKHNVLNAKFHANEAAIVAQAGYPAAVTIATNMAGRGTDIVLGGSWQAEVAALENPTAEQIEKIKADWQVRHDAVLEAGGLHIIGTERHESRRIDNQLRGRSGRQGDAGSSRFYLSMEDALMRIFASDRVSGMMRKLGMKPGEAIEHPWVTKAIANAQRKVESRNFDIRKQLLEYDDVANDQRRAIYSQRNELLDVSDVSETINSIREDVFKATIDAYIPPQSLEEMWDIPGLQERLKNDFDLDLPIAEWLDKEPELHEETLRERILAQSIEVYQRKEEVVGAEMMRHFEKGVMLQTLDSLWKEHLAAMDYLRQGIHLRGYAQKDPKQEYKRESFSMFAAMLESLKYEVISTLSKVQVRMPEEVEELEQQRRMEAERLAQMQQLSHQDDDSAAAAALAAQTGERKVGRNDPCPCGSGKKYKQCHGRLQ
Chain of Sialic acid-binding Ig-like lectin 9 (Homo sapiens) (Q9Y336 whole entry): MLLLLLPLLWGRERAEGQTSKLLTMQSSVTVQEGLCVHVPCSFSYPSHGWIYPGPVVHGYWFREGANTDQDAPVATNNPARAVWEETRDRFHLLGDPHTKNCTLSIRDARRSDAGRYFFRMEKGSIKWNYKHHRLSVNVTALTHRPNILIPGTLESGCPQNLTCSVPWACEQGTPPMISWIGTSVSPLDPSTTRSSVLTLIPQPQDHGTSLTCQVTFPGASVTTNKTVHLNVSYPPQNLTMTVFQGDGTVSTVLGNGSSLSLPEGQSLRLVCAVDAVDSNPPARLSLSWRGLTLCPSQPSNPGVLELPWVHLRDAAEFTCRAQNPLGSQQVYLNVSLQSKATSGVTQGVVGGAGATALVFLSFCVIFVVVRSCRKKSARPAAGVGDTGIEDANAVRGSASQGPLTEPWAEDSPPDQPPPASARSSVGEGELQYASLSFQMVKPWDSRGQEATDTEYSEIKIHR

`O=C(c1ccc2c(c1)OCO2)N1CCC[C@]2(C[C@H](OCC3CC3)CO2)C1`: the Percent Effect is -3.85% in experiment [1]; 13.3% in experiment [2]; 10.8% in experiment [3]; -11.4% in [4]; 0.197% in the experiment on Trypanosoma cruzi; 2.56% in experiment [5]. In addition, the Percent Effect in [6] was 5.37%; in the experiment filed under Homo sapiens, 6.01%; in [7], 8.51%; in [8], 14.1%; in [9], -8.25%.
On to `Cc1nnc(CN2CCN(CC(O)c3cccc(F)c3)CC2)n1C` (stereo unspecified), for which the Percent Effect in experiment [1] is -3.94%; in [2], 15.6%; in experiment [3], -3.28%; in experiment [4], 3.58%; in the experiment on Trypanosoma cruzi it was 2.64%; in experiment [5], 0.632%. Also, the Percent Effect in experiment [6] was 8.33%; in the experiment filed under Homo sapiens it was 14%; in [7], 3.81%; in experiment [8], 11.8%; in experiment [9], -20.7%.
In the case of `COc1c(CNCC(O)c2cccc(F)c2)c(C(C)C)nn1C` (stereo unspecified), the Percent Effect was 2.75% in [1]; 10.4% in experiment [2]; -6.14% in experiment [3]; -13.3% in experiment [4]; -4.6% in the experiment with Trypanosoma cruzi; -0.21% in [5]. Also, the Percent Effect in experiment [6] was 18.7%; in the experiment listed under Homo sapiens it was 5.92%; in [7], 9.52%; in experiment [8], 14.1%; in experiment [9], -15.9%.
For `Cc1cc(CN2CCN(C(c3ccccc3)c3ccccc3)CC2)no1`, the Percent Effect was -4.43% in experiment [1]; 12.7% in experiment [2]; -1.9% in experiment [3]; 14.9% in experiment [4]; -2.55% in the experiment on Trypanosoma cruzi; 1.14% in [5]. The Percent Effect was 2.87% in experiment [6]; 15.5% in the experiment listed under Homo sapiens; 8.37% in [7]; 11.4% in [8]; -8.11% in experiment [9].
Turning to `COCCOc1ccc(NC(=O)N2CCCC2c2ccncc2)cn1` (stereo unspecified), the Percent Effect in experiment [1] is -2.75%; in experiment [2], 0%; in experiment [3], 2.9%; in experiment [4], 5.29%; in the experiment on Trypanosoma cruzi, 2.64%; in experiment [5] it was -1.47%. The Percent Effect is 12.8% in experiment [6]; 11.5% in the experiment listed under Homo sapiens; 1.91% in [7]; 0% in [8]; -22.2% in experiment [9].
With `O=C(c1cccs1)N1CCC2(C1)c1ccccc1S(=O)(=O)N2CC1CC1` (stereo unspecified), the Percent Effect in experiment [1] is -4.28%; in experiment [2], 2.67%; in [3], 12.3%; in experiment [4], 1.53%; in the experiment on Trypanosoma cruzi, -0.197%; in [5], -8.62%. The Percent Effect is 2.03% in experiment [6]; 17.7% in the experiment filed under Homo sapiens; 5.32% in experiment [7]; 6.41% in experiment [8]; 1.11% in [9].
Take `CC(C)NC(=O)c1ccc2c(c1)nc1n2CCN(c2ccccc2)C1`: the Percent Effect in [1] is -1.74%; in experiment [2] it was -17.3%; in experiment [3] it was 16.6%; in [4], 5.54%; in the experiment on Trypanosoma cruzi, -1.97%; in experiment [5], -9.68%. Moreover, the Percent Effect was 15.3% in [6]; -10.5% in the experiment filed under Homo sapiens; 26.5% in [7]; 33.3% in [8]; -10.5% in experiment [9].
As to `Cc1nc(CN2CCCC(NCCOCC(F)(F)F)C2)no1` (stereo unspecified), the Percent Effect was -6.82% in experiment [1]; 7.59% in experiment [2]; -4.02% in experiment [3]; 0.79% in experiment [4]; 4.44% in the experiment with Trypanosoma cruzi; -1.52% in [5]. Moreover, the Percent Effect in [6] is 4.18%; in the experiment listed under Homo sapiens, -2.76%; in experiment [7] it was 4.43%; in experiment [8], 8.86%; in experiment [9], -5.18%.
`CCN1C[C@H]2CCN(C(C)=O)CC[C@H]2S1(=O)=O`: the Percent Effect was -0.139% in experiment [1]; 9.33% in experiment [2]; -6.04% in [3]; -0.534% in experiment [4]; -5.7% with Trypanosoma cruzi; -5.81% in [5]. For the same molecule, the Percent Effect in experiment [6] was 19.6%; in the experiment listed under Homo sapiens, 1.4%; in [7], 0%; in experiment [8], 5.13%; in experiment [9], -7.45%.
Consider `O=C(NCc1cc[nH]n1)NCC(c1ccccc1Cl)N1CCCC1` (stereo unspecified), for which the Percent Effect in experiment [1] is -5.47%; in experiment [2] it was 5.41%; in experiment [3], -5.47%; in experiment [4], 2.23%; in the experiment on Trypanosoma cruzi, -2.25%; in [5], 4.22%. The Percent Effect in experiment [6] is 13.1%; in the experiment listed under Homo sapiens, -4.64%; in experiment [7] it was 5.38%; in experiment [8], 13.6%; in [9], -1.7%.
Regarding `CC(C)c1nn(C)c(N2CCOCC2)c1CN[C@H](C)CO`, the Percent Effect in [1] is -5.92%; in experiment [2] it was 7.89%; in experiment [3], -9.46%; in experiment [4] it was -5.12%; with Trypanosoma cruzi it was -1.96%; in experiment [5], 1.44%. In addition, the Percent Effect in [6] was 3.3%; in the experiment listed under Homo sapiens it was -5.23%; in [7], 5.42%; in [8], 6.17%; in [9], -4.66%.
